# Inconclusive results are not listed. A call without a number means that no potency is given here. A number with no mark means an inactive call. Calls of active or inactive are those of the source. Unless noted, calls follow the shape of the full dose curve.
# Key:
# [1] = Primary qHTS for Huh7 cytotoxicity: counterscreen for inhibitors of MERS-S pseudotyped particle cell entry (AID 1479147)
# [2] = Primary qHTS for inhibitors of MERS-S pseudo-typed particle cell entry (AID 1479149); also: nearly all actives have a fitted effect of over 60% in size; also: potency is read from the fitted curve at half-maximal effect
# [3] = Primary qHTS for Vero E6 cytotoxicity: counterscreen for inhibitors of SARS-S pseudo-typed particle cell entry (AID 1479150)
# [4] = Confirmatory qHTS for VERO E6 Cytotoxicity Assay: Counterscreen for SARS-CoV-2 CPE Assay (AID 1508605); also: nearly all actives have a fitted effect of over 60% in size; also: potency is read from the fitted curve at half-maximal effect
# [5] = Primary qHTS for inhibitors of La Crosse Virus (LACV) - induced cell death in SH-SY5Y cells (AID 1508616; active = well fitted curve in the direction sought with a large enough effect; an effect the other way counts as inactive or inconclusive;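 also: top concentration of the series differs between compounds; higher means more rescue of cells from virus-induced death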)
# In short: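 SH-SY5Y cells (6000/well) plated 24 h, then given compounds by pin transfer and LACV at 0.01 MOI for 6 days at 37C. Viability measured by ATPLite luminescence, normalized to infected DMSO and uninfected DMSO.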
# [6] = molecular target: Calcium and integrin-binding protein 1 (Homo sapiens) (UniProt Q99828); test: Primary qHTS for Identification of Calcium Integrin Binding Protein 1 (CIB1) Competitor (AID 1508620; active = well fitted curve in the direction sought with a large enough effect; an effect the other way counts as inactive or inconclusive;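 also: GST tagged CIB1 binding a fluorescein labelled alphaIIb integrin peptide tracer; top concentration of the series differs between compounds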)
# In short: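 Fluorescence polarization competition: CIB1-GST (1 uM final) preincubated with compound 15 min at room temperature, then FITC-labeled alphaIIb peptide (100 nM final) added for another 15 min. Polarization read at Ex 480/Em 540.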
# [7] = Confirmatory qHTS for activators (rescue) of SARS-CoV-2 Cytopathic Effect (CPE) (AID 1508606); also: potency is read from the fitted curve at half-maximal effect; nearly all actives have a fitted effect of over 70% in size
# Sequence of Calcium and integrin-binding protein 1 (Homo sapiens) (Q99828 whole entry, looked up): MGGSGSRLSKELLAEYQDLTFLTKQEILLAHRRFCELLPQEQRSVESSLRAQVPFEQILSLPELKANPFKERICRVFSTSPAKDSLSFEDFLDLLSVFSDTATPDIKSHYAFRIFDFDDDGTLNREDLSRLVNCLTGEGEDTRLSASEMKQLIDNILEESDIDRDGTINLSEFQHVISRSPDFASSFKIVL
compound,measurement,setting,value
CC/C(=C(\c1ccccc1)c1ccc(OCCN(C)C)cc1)c1ccccc1,Potency,[1],inactive
same,Potency,[2],7.08 µM (active)
same,Potency,[3],inactive
same,Potency,[4],10 µM (active)
C#Cc1cccc(Nc2ncnc3cc(OCCOC)c(OCCOC)cc23)c1,Potency,[1],inactive
same,Potency,[3],inactive
CCCCc1oc2ccccc2c1C(=O)c1cc(I)c(OCCN(CC)CC)c(I)c1,Potency,[1],inactive
same,Potency,[2],10 µM (active)
same,Potency,[3],inactive
same,Potency,[4],inactive
CC(C)(C(=O)O)c1ccc(C(O)CCCN2CCC(C(O)(c3ccccc3)c3ccccc3)CC2)cc1 (configuration not stated),Potency,[1],inactive
same,Potency,[2],inactive
same,Potency,[3],inactive
c1ccc2c(c1)Nc1ccccc1S2,Potency,[1],inactive
same,Potency,[2],inactive
same,Potency,[3],inactive
same,Potency,[5],inactive
same,Potency,[6],inactive
CC(=O)CCCCn1c(=O)c2c(ncn2C)n(C)c1=O,Potency,[1],inactive
same,Potency,[2],inactive
same,Potency,[3],inactive
Oc1cc(Cl)ccc1Oc1ccc(Cl)cc1Cl,Potency,[1],inactive
same,Potency,[2],inactive
same,Potency,[3],inactive
same,Potency,[5],inactive
same,Potency,[6],inactive
Oc1ccccc1-c1ccccc1,Potency,[1],inactive
same,Potency,[2],inactive
same,Potency,[3],inactive
same,Potency,[5],inactive
same,Potency,[6],inactive
Cc1ccc(O)c([C@H](CCN(C(C)C)C(C)C)c2ccccc2)c1,Potency,[1],inactive
same,Potency,[3],inactive
CN(C/C=C/C#CC(C)(C)C)Cc1cccc2ccccc12,Potency,[1],inactive
same,Potency,[2],inactive
same,Potency,[3],inactive
CC(C)(C#N)c1cc(Cn2cncn2)cc(C(C)(C)C#N)c1,Potency,[1],inactive
same,Potency,[2],inactive
same,Potency,[3],inactive
O=C1Nc2ccc(Cl)cc2[C@@](C#CC2CC2)(C(F)(F)F)O1,Potency,[1],inactive
same,Potency,[2],inactive
same,Potency,[3],inactive
same,Potency,[4],inactive
COC(=O)N[C@H](C(=O)N[C@@H](Cc1ccccc1)[C@@H](O)CN(Cc1ccc(-c2ccccn2)cc1)NC(=O)[C@@H](NC(=O)OC)C(C)(C)C)C(C)(C)C,Potency,[1],inactive
same,Potency,[2],inactive
same,Potency,[3],inactive
NC1[C@H]2CN(c3nc4c(cc3F)c(=O)c(C(=O)O)cn4-c3ccc(F)cc3F)C[C@@H]12 (some centres not stated),Potency,[1],inactive
same,Potency,[2],inactive
same,Potency,[3],inactive
CCCC1CCCCN1 (configuration not stated),Potency,[1],inactive
same,Potency,[2],inactive
same,Potency,[3],inactive
same,Potency,[5],inactive
same,Potency,[6],inactive
COc1cc2nc(N(C)CCCNC(=O)C3CCCO3)nc(N)c2cc1OC (configuration not stated),Potency,[1],inactive
same,Potency,[3],inactive
OC(CCN1CCCC1)(c1ccccc1)C1CCCCC1 (configuration not stated),Potency,[1],inactive
same,Potency,[3],inactive
C[C@@H](O[C@H]1OCCN(Cc2n[nH]c(=O)[nH]2)[C@H]1c1ccc(F)cc1)c1cc(C(F)(F)F)cc(C(F)(F)F)c1,Potency,[1],inactive
same,Potency,[3],inactive
COCCCC/C(=N\OCCN)c1ccc(C(F)(F)F)cc1,Potency,[1],inactive
same,Potency,[2],inactive
same,Potency,[3],inactive
O=C1CCc2cc(OCCCCc3nnnn3C3CCCCC3)ccc2N1,Potency,[1],inactive
same,Potency,[3],inactive
CN(Cc1cnc2nc(N)nc(N)c2n1)c1ccc(C(=O)N[C@@H](CCC(=O)O)C(=O)O)cc1,Potency,[2],inactive
Cc1ccccc1C(OCCN(C)C)c1ccccc1 (configuration not stated),Potency,[1],inactive
same,Potency,[3],inactive
OCCN(CCO)c1nc(N2CCCCC2)c2nc(N(CCO)CCO)nc(N3CCCCC3)c2n1,Potency,[1],inactive
same,Potency,[3],inactive
CCC(COC(=O)c1cc(OC)c(OC)c(OC)c1)(c1ccccc1)N(C)C (configuration not stated),Potency,[1],inactive
same,Potency,[3],inactive
same,Potency,[5],inactive
same,Potency,[6],inactive
COc1ccccc1OCCNCC(O)COc1cccc2[nH]c3ccccc3c12 (configuration not stated),Potency,[1],inactive
same,Potency,[3],inactive
same,Potency,[4],inactive
same,Potency,[7],10 µM (active)
COC(=O)C1=C(C)NC(C)=C(C(=O)OCCN(C)Cc2ccccc2)C1c1cccc([N+](=O)[O-])c1 (configuration not stated),Potency,[1],inactive
same,Potency,[3],inactive
Nc1nc(=S)c2[nH]cnc2[nH]1,Potency,[2],inactive
CCC(C)n1ncn(-c2ccc(N3CCN(c4ccc(OC[C@H]5CO[C@](Cn6cncn6)(c6ccc(Cl)cc6Cl)O5)cc4)CC3)cc2)c1=O (some centres not stated),Potency,[2],2.51 µM (active)
same,Potency,[3],inactive
CCN(CC)CCOC(=O)C1(C2CCCCC2)CCCCC1,Potency,[1],inactive
same,Potency,[3],inactive
CC(CN1c2ccccc2Sc2ccccc21)N(C)C (configuration not stated),Potency,[1],inactive
same,Potency,[3],inactive
same,Potency,[4],inactive
same,Potency,[7],11.2 µM (active)
C[C@H]1c2cccc(O)c2C(O)=C2C(=O)[C@]3(O)C(O)=C(C(N)=O)C(=O)[C@@H](N(C)C)[C@@H]3[C@@H](O)[C@@H]21,Potency,[1],inactive
same,Potency,[3],inactive
CN1CCN(CCCN2c3ccccc3Sc3ccc(C(F)(F)F)cc32)CC1,Potency,[2],28.2 µM (active)
same,Potency,[3],inactive
CN(C)CC/C=C1\c2ccccc2COc2ccccc21,Potency,[1],inactive
same,Potency,[3],inactive
C=C[C@H]1CN2CC[C@H]1C[C@@H]2[C@@H](O)c1ccnc2ccc(OC)cc12,Potency,[1],inactive
same,Potency,[3],inactive
CCC1=C[C@@H]2CN(C1)Cc1c([nH]c3ccccc13)[C@@](C(=O)OC)(c1cc3c(cc1OC)N(C)[C@H]1[C@@](O)(C(=O)OC)[C@H](OC(C)=O)[C@]4(CC)C=CCN5CC[C@]31[C@@H]54)C2,Potency,[2],3.16 µM (active)
Cc1nc2n(c(=O)c1CCN1CCC(c3noc4cc(F)ccc34)CC1)CCCC2,Potency,[1],inactive
same,Potency,[3],inactive
CN1CCN(C2=Nc3ccccc3Oc3ccc(Cl)cc32)CC1,Potency,[1],inactive
same,Potency,[3],inactive
CN(C)CCC=C1c2ccccc2C=Cc2ccccc21,Potency,[1],inactive
same,Potency,[3],inactive
same,Potency,[4],inactive
CO[C@@]12[C@H](COC(N)=O)C3=C(C(=O)C(C)=C(N)C3=O)N1C[C@@H]1N[C@@H]12,Potency,[1],inactive
same,Potency,[3],inactive

# Reference: PubChem BioAssay (NCATS)
